For one sequence, binding signal results are on record in article PMC7862700, “An all-to-all approach to the identification of sequence-specific readers for epigenetic DNA modifications on cytosine”.

What all share (test): DAPPL (digital affinity profiling via proximity ligation, sequencing); 10 mM Tris-HCl pH 7.5, 50 mM NaCl, 1 mM DTT, 4% glycerol, room temperature, 30 min; GST-TFs on glutathione beads, 16-mer random dsDNA library, 0.1% formaldehyde crosslink after washing; high values mean tight binding
One test concerns the target T1, FLI1 (Homo sapiens, UniProt Q01543 1-452).
T1 sequence: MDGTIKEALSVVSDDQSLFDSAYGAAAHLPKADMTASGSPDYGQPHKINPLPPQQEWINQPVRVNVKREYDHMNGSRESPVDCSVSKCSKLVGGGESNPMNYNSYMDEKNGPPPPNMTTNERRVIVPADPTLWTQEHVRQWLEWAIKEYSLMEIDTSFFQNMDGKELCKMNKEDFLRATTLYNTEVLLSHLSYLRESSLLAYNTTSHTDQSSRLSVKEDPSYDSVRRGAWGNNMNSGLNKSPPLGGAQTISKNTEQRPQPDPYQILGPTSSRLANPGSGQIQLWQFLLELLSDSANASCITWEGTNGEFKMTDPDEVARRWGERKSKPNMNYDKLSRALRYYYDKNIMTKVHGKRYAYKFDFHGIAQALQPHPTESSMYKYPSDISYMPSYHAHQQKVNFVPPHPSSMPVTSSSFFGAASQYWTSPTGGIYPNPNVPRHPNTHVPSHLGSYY
The following applies: protein: recombinant; tags: N-terminal GST; dsDNA, one strand shown. The method, boiled down: (§1)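 A tag-only sample was pooled with DNA-barcoded human transcription factors that had been expressed in yeast as GST fusions and captured on glutathione beads. The pools were incubated for 30 min at room temperature with 200 nmole of a random double-stranded 16-mer DNA library in Tris/NaCl/DTT/glycerol buffer, then washed, crosslinked with 0.1% formaldehyde, proximity-ligated (BsaI/T4 ligase, 1 h, 37 °C), PCR-amplified and sequenced on an Illumina NextSeq500. Binding signal is each hexamer's read frequency for a factor divided by its frequency for the tag-only sample.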

For the next test, the target named is T2, ELK1 (Homo sapiens, UniProt P19419 1-428).
T2 sequence: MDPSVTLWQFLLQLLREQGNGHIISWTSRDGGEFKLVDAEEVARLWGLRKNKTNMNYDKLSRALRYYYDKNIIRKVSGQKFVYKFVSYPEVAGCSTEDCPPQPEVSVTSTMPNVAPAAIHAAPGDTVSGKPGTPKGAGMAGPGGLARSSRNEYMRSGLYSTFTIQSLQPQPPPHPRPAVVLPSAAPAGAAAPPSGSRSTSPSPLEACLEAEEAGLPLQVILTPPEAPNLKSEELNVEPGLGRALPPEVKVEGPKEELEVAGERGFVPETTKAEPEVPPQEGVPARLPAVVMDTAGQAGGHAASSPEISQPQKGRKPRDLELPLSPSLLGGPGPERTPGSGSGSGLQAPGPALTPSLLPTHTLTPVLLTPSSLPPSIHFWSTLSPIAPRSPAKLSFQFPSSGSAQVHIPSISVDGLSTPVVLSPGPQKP
The following applies: protein: recombinant; tags: N-terminal GST; dsDNA, one strand shown. The procedure, abridged:
as §1

Another test has as its target T3, GABPA (Homo sapiens, UniProt Q06546 1-454).
T3 sequence: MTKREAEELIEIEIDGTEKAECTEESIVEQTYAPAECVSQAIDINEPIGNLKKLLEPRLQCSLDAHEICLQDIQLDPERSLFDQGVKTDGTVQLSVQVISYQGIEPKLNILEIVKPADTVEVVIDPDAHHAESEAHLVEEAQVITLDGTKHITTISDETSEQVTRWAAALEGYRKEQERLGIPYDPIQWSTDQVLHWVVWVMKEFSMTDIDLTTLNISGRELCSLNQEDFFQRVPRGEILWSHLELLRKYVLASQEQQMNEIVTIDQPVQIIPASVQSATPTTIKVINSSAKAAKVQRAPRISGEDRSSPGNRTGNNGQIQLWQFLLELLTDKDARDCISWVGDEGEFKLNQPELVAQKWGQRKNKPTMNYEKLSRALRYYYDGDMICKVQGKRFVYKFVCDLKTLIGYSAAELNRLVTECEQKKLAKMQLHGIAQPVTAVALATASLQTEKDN
The following applies: protein: recombinant; tags: N-terminal GST; dsDNA, one strand shown. The method, boiled down:
as §1

For another test, the target named is T4, ERG (Homo sapiens, UniProt P11308 1-479).
T4 sequence: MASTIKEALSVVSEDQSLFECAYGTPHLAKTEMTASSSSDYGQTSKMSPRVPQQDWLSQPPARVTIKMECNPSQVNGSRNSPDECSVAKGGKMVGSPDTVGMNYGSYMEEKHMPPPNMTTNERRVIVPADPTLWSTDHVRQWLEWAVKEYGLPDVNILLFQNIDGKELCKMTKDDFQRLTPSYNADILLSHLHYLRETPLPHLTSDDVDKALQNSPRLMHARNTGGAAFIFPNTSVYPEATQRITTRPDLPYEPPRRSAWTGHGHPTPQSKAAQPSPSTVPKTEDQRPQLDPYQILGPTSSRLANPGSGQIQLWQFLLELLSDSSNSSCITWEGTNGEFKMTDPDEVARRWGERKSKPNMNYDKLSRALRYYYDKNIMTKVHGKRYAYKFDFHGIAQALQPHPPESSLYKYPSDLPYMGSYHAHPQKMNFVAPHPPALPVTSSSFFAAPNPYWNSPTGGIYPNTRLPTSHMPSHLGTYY
The conditions noted are these: protein: recombinant; tags: N-terminal GST; dsDNA, one strand shown. The procedure, abridged: as §1

Another test concerns the target ELF1 (Homo sapiens, UniProt P32519 1-619). The conditions noted are these: protein: recombinant; tags: N-terminal GST; dsDNA, one strand shown. The method, boiled down: as §1
A further test concerns the target T5, EHF (Homo sapiens, UniProt Q9NZC4 1-300).
T5 sequence: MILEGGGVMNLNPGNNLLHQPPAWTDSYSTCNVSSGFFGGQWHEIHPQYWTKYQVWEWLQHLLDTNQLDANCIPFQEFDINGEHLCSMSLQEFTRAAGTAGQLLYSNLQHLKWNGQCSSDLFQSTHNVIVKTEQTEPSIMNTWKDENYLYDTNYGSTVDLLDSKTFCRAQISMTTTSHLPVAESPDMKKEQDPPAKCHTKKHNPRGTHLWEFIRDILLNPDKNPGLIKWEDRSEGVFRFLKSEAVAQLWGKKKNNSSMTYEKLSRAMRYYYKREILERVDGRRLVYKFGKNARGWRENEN
The following applies: protein: recombinant; tags: N-terminal GST; dsDNA, one strand shown. The procedure, abridged:
as §1

The next test has as its target SPI1 (Homo sapiens, UniProt P17947 1-270). The following applies: protein: recombinant; tags: N-terminal GST; dsDNA, one strand shown. The method, boiled down:
as §1

In a further test the target is SPIB (Homo sapiens, UniProt Q01892 1-262). The following applies: protein: recombinant; tags: N-terminal GST; dsDNA, one strand shown. The method, boiled down: as §1
SPIB, sequence (Q01892 whole entry): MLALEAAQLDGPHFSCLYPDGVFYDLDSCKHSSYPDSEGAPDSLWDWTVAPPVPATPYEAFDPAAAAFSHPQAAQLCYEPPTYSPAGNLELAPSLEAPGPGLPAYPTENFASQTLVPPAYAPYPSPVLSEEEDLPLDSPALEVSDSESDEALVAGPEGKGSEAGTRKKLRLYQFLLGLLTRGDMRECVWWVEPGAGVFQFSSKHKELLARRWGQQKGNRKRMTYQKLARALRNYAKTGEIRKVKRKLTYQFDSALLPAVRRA
A further test addresses T6, ELK3 (Homo sapiens, UniProt P41970 1-407).
T6 sequence: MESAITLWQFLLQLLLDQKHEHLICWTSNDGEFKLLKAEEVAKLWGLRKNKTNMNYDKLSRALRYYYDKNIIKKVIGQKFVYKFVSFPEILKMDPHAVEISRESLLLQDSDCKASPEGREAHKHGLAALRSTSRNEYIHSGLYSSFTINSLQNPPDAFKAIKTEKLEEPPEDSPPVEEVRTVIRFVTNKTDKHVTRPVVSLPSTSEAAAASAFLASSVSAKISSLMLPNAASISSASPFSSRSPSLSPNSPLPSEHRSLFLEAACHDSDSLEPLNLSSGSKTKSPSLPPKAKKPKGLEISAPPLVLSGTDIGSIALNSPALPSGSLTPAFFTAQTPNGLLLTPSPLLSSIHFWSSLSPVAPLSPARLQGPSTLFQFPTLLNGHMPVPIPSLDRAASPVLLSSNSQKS
The conditions noted are these: protein: recombinant; tags: N-terminal GST; dsDNA, one strand shown. The procedure, abridged:
as §1

In the next test the target is T7, FEV (Homo sapiens, UniProt Q99581 1-238).
T7 sequence: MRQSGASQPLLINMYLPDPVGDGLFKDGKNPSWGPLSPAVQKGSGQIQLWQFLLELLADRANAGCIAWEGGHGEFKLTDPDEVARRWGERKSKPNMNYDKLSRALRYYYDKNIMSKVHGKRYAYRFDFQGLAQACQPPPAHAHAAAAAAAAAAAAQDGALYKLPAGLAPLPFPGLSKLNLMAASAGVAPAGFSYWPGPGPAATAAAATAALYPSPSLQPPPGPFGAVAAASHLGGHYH
The conditions noted are these: protein: recombinant; tags: N-terminal GST; dsDNA, one strand shown. The method, boiled down: as §1

Another test concerns the target ETV5 (Homo sapiens, UniProt P41161 1-510). The following applies: protein: recombinant; tags: N-terminal GST; dsDNA, one strand shown. The method, boiled down: as §1
In the next test the target is HSF1 (Homo sapiens, UniProt Q00613 1-529). The following applies: protein: recombinant; tags: N-terminal GST; chain copies: 3; dsDNA, one strand shown. The method, boiled down: as §1
HSF1, sequence (Q00613 whole entry): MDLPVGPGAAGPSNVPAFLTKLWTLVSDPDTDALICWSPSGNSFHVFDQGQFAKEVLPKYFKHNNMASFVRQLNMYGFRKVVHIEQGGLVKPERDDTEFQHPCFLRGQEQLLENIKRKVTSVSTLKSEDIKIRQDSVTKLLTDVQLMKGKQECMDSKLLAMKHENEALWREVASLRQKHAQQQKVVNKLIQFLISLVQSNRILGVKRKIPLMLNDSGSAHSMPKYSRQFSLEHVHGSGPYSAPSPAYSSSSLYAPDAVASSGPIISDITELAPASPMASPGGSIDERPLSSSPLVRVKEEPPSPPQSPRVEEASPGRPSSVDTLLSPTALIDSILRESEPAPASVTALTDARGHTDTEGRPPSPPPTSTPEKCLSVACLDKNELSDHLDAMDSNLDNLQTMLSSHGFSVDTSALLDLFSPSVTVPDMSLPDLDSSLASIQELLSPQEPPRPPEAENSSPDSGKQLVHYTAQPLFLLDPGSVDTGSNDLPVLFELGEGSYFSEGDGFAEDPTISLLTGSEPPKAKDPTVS
The target of a further test is T8, SPIC (Homo sapiens, UniProt Q8N5J4 1-248).
T8 sequence: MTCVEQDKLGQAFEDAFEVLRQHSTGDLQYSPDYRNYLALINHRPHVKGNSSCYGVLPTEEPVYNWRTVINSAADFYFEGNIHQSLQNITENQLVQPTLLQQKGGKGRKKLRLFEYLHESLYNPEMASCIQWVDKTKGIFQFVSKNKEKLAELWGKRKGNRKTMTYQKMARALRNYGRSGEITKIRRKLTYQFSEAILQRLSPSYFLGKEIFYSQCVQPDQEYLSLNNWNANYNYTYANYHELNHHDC
The conditions noted are these: protein: recombinant; tags: N-terminal GST; dsDNA, one strand shown. The procedure, abridged:
as §1

The target in the next test is ELF4 (Homo sapiens, UniProt Q99607 1-663). The conditions noted are these: protein: recombinant; tags: N-terminal GST; dsDNA, one strand shown. The method, boiled down:
as §1

The target of the next test is T9, ELK4 (Homo sapiens, UniProt P28324-2 1-405).
T9 sequence: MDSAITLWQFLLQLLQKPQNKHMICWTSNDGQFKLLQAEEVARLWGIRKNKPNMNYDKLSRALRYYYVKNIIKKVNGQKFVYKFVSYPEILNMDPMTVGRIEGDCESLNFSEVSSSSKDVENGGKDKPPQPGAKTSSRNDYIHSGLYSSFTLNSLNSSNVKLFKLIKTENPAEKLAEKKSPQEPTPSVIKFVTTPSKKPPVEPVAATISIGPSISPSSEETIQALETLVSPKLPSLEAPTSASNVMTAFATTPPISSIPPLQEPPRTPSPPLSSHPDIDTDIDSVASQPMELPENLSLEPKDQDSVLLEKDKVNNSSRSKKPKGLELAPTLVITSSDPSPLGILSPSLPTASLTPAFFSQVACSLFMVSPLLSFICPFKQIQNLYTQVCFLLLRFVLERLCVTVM
The conditions noted are these: protein: recombinant; tags: N-terminal GST; dsDNA, one strand shown. The procedure, abridged: as §1

The target of a further test is T10, ETV2 (Homo sapiens, UniProt O00321 1-342).
T10 sequence: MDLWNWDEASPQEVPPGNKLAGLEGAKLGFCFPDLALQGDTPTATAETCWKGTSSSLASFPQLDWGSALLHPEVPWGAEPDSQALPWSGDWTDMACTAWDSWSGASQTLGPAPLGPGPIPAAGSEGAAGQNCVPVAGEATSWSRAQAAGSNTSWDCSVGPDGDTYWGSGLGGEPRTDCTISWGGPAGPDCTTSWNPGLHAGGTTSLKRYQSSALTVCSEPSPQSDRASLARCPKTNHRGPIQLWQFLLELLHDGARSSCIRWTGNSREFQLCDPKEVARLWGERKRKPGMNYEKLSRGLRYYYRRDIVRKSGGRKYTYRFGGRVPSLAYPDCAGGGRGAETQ
The following applies: protein: recombinant; tags: N-terminal GST; dsDNA, one strand shown. The method, boiled down: as §1

The target in the next test is T11, ELF3 (Homo sapiens, UniProt P78545 1-371).
T11 sequence: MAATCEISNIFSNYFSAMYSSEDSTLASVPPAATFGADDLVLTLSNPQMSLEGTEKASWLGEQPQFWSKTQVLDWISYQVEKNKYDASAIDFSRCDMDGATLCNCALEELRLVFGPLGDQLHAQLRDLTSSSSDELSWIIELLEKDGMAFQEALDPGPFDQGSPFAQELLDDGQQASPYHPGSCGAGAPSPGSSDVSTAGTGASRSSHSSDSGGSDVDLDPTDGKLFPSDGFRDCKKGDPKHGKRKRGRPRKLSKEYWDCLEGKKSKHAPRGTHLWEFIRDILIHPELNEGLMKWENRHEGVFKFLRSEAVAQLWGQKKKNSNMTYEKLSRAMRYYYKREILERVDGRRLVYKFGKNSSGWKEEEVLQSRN
The following applies: protein: recombinant; tags: N-terminal GST; dsDNA, one strand shown. The method, boiled down:
as §1

A further test has as its target CRX (Homo sapiens, UniProt O43186 1-299). The conditions noted are these: protein: recombinant; tags: N-terminal GST; dsDNA, one strand shown. The procedure, abridged: as §1
For a further test, the target named is ETV1 (Homo sapiens, UniProt P50549 1-477). The conditions noted are these: protein: recombinant; tags: N-terminal GST; dsDNA, one strand shown. The method, boiled down:
as §1

ETV1, sequence (P50549 whole entry): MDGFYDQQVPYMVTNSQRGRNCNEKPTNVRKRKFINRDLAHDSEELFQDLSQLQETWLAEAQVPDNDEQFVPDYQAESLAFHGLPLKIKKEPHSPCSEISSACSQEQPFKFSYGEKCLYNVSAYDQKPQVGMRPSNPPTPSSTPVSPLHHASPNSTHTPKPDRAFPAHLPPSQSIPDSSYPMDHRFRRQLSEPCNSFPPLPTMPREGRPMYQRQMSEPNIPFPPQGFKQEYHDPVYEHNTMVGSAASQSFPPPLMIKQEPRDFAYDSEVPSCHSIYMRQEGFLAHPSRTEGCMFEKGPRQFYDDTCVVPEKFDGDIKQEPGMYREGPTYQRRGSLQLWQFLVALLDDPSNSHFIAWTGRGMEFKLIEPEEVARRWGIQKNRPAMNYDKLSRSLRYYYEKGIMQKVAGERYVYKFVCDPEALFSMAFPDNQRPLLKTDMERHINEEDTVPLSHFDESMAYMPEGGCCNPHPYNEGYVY
ELF4, sequence (Q99607 whole entry): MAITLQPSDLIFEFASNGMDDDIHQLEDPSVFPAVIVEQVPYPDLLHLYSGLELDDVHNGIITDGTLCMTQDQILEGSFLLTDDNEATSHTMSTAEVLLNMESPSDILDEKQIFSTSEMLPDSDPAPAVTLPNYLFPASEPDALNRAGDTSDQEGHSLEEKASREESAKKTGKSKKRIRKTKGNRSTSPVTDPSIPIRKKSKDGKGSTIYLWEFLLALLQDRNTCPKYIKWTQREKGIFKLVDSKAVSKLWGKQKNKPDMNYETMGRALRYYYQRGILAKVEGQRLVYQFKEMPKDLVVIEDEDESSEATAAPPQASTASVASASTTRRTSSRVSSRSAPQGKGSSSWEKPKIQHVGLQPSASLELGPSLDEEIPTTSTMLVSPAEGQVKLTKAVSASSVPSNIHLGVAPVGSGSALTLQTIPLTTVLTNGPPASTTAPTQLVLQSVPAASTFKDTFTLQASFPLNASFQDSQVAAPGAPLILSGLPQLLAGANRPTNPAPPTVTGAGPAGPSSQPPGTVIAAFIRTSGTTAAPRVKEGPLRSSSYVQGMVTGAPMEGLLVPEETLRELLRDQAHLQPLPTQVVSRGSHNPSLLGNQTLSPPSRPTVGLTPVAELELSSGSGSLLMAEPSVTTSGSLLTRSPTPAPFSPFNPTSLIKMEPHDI
ELF1, sequence (P32519 whole entry): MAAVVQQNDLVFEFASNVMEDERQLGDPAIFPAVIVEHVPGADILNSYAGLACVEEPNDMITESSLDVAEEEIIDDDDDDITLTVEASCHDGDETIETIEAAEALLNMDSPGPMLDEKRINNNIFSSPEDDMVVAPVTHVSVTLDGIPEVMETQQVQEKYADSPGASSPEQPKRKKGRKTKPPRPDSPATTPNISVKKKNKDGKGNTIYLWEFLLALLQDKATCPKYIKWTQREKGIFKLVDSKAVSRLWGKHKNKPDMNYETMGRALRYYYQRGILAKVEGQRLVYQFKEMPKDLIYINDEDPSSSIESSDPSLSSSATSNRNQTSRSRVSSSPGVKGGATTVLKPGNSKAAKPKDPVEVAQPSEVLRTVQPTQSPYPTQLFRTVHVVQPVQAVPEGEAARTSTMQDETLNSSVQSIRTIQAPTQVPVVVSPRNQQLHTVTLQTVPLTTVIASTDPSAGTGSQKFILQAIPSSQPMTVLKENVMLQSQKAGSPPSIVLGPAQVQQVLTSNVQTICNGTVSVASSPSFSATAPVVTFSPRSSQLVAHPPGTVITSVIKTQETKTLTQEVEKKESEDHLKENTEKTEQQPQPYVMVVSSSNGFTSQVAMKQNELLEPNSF
ETV5, sequence (P41161 whole entry): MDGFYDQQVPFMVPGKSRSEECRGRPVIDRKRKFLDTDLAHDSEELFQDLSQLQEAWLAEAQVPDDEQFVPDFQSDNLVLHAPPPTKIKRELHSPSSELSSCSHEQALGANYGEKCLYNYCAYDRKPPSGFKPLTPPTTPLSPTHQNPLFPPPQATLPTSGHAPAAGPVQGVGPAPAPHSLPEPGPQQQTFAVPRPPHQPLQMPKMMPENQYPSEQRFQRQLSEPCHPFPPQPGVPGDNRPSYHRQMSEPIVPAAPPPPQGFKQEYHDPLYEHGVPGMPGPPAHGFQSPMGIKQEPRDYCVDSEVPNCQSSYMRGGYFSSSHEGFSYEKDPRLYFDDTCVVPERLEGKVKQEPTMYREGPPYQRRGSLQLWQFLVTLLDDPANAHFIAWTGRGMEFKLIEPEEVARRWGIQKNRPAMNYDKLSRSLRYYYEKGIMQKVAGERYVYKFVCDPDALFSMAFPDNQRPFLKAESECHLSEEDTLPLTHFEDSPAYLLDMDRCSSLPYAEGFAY
CRX, sequence (O43186 whole entry): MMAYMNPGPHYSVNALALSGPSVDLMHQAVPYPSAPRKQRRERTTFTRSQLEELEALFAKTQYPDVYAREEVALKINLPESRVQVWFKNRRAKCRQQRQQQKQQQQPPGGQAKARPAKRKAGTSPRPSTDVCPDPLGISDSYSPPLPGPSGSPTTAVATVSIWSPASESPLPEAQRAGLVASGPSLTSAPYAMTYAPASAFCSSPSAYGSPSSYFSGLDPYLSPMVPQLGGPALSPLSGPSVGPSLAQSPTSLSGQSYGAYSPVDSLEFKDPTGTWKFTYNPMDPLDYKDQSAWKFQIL

On to CATTCG, for which the binding signal with FLI1 was 1.25 fold enrichment (6-mer frequency, TF over GST control); with ELK1 it was 1.11 fold enrichment (6-mer frequency, TF over GST control); with GABPA it was 1.17 fold enrichment (6-mer frequency, TF over GST control); with ERG, 1.21 fold enrichment (6-mer frequency, TF over GST control); with ELF1 it was 1.28 fold enrichment (6-mer frequency, TF over GST control); in the test with EHF, 1.08 fold enrichment (6-mer frequency, TF over GST control). For the same sequence, the binding signal with SPI1 is 1.26 fold enrichment (6-mer frequency, TF over GST control); with SPIB, 1.15 fold enrichment (6-mer frequency, TF over GST control); in the test with ELK3, 1.24 fold enrichment (6-mer frequency, TF over GST control); with FEV, 1.17 fold enrichment (6-mer frequency, TF over GST control); in the test with ETV5, 1.09 fold enrichment (6-mer frequency, TF over GST control); with HSF1, 1.64 fold enrichment (6-mer frequency, TF over GST control). Further, the binding signal in the test with SPIC is 1.3 fold enrichment (6-mer frequency, TF over GST control); in the test with ELF4 it was 1.18 fold enrichment (6-mer frequency, TF over GST control); with ELK4, 1.05 fold enrichment (6-mer frequency, TF over GST control); with ETV2, 1.22 fold enrichment (6-mer frequency, TF over GST control); with ELF3, 1.25 fold enrichment (6-mer frequency, TF over GST control); with CRX it was 1.14 fold enrichment (6-mer frequency, TF over GST control). In addition, the binding signal in the test with ETV1 was 1.16 fold enrichment (6-mer frequency, TF over GST control).
